# High-throughput results deposited in PubChem BioAssay by National Center for Advancing Translational Sciences (NCATS).
# An excerpt weighted towards active compounds, which were near 0.74% of everything screened.
# Vif-A3F inh: inhibitors of Vif-A3F interaction. HeLa A3F-eYFP + Vif (tagged APOBEC3F with the HIV-1 protein that degrades it), YFP fluorescence increase. Potency, µM (doses to about 46.1 µM). AID 602313. 0.2% of 390,000 active; also: nearly all actives have a fitted effect of over 65% in size
#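 HeLa cells stably expressing A3F-eYFP plus Vif, plated and incubated overnight at 37 deg C, then exposed to compounds overnight at 37 deg C. Blocked degradation read as raised yellow fluorescence (Ex 488/Em 500-530).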
# Akt phos inh: Akt phosphorylation inhibition; activity change, % for hits at 50 µM; Neuro2A IGF-stimulated pAkt S473 HTRF, 20 min; stronger effect = lower value; 0.32% of 360,000 active; in the data active = activity change below about -80%; inconclusive = mostly about -51% to -80%
#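 Neuro2A cells (4,500/well, DMEM with 0.5% FBS) were treated with compound at a single 50 µM final concentration, stimulated with 6 nM IGF for 20 min at 37 °C, and lysed. Phospho-Akt Ser473 was read by HTRF as 665/615 ratio ×10^4.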
# Vif-A3G inh: inhibitors of Vif-APOBEC3G interaction. Q9HC16. HeLa A3G-eYFP + Vif (tagged APOBEC3G with the HIV-1 protein that degrades it), YFP fluorescence, overnight. Potency, µM (doses to about 46.1 µM), hits mostly inhibitors. 0.076% of 410,000 active. AID 602310; also: nearly all actives have a fitted effect of over 60% in size
# Target sequence (Q9HC16 whole entry, looked up): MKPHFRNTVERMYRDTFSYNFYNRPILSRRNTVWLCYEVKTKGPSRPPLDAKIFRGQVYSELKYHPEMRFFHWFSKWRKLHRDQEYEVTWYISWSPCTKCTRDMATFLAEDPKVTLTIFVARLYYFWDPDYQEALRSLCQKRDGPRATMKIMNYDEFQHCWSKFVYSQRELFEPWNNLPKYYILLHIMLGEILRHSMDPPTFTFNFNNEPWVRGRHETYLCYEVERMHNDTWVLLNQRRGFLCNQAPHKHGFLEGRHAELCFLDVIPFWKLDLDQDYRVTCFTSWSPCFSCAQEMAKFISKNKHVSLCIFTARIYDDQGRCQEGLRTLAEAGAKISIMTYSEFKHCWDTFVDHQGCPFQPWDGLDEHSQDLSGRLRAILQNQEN
#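 HeLa cells stably expressing Vif and C-terminally eYFP-tagged A3G, seeded overnight at 37 deg C, then exposed to compound by pintool overnight at 37 deg C. Rise in yellow fluorescence (Ex 488/Em 500-530, Acumen) marks blocked Vif-driven A3G degradation.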
# PINK1 modulator: modulators of PINK1 expression; Potency, µM (doses to about 76.6 µM), hits mostly activators; 0.2% of 410,000 active; PINK1 immunofluorescence, high-content cytometry, 24 h; active = well fitted activation curve with a large enough effect; inconclusive = small, poorly fitted or top-dose-only effect; cell line not stated here; also: nearly all actives have a fitted effect of over 65% in size
#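 Decision-based qHTS: stable cells, 24 h exposure to five compound concentrations, CCCP as control. Fixed cells stained for PINK1 plus nuclear, mitochondrial and cell markers, cytometer read.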
# LDHA inh: inhibitors of human lactate dehydrogenase A | activity change, % (values are at about 110 or 230 µM) | 0.15% of 480,000 active | purified LDHA, NADH/diaphorase-resazurin fluorescence; stronger effect = lower value | P00338; in the data active = activity change below about -30%; inconclusive = mostly about -25% to -30%
#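 Human LDH5 at 2 nM final in Tris HCl pH 7.4 with 0.06 mM NADH and 0.2 mM pyruvate, reacted 5 minutes at room temperature. Remaining NADH coupled via diaphorase/resazurin; resorufin fluorescence read at 0 and 20 minutes, normalized to enzyme-free and DMSO wells.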
# GRP78 ERSR act: inducers of ER stress response in human glioma cells. 0.02% of 420,000 active. U87-MG GRP78 promoter luciferase reporter, 16 h. AID 602332. Potency, µM, actives largely listed as activators; also: series mostly up to about 76 µM; nearly all actives have a fitted effect of over 35% in size
#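 Stably transfected U87-MG glioma cells carrying a GRP78-based luciferase sensor; 16 h compound incubation. Luminescence end-point read 10 min after Bright-Glo addition at room temperature.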
# Numbers stand for hits; 0 = inactive; ? = inconclusive; - = no result given; ! = repeats disagree. Unless noted, calls follow the shape of the dose curve; as a rule, active = well fitted curve in the direction sought with a large enough effect; inconclusive = small, poorly fitted or top-dose-only effect, or another doubt; inactive = no such curve, though single readings can be large; an effect the other way counts as inactive or inconclusive.
SMILES,Vif-A3F inh,Akt phos inh,Vif-A3G inh,PINK1 modulator,LDHA inh,GRP78 ERSR act
COc1ccccc1Nc1nnc(SCC(=O)NC(=O)Nc2ccc3c(c2)OCCO3)s1,0,0,0,11.2µM,0,0
COc1ccc(C=NNc2ccc([N+](=O)[O-])cn2)cc1,?,0,0,11.2µM,0,0
O=C(Cc1ccc([N+](=O)[O-])cc1)N/N=C/c1ccc([N+](=O)[O-])o1,0,0,0,35.5µM,0,0
CC1=CC(=C(c2ccc(N)cc2)c2ccc(N)cc2)C=CC1=N,-,-,0,16µM,0,0
Cc1ccc2c(/C=C/c3ccc(N(C)C)cc3)ccnc2c1,-,-,?,0,0,0
O=C(CCCCn1c(=O)c2ccccc2n(Cc2ccc(F)cc2)c1=O)NCc1ccco1,0,-99.4%,?,0,0,0
O=c1[nH]c(=S)[nH]c2c1C(c1ccc(Br)cc1)c1c([nH]c(=S)[nH]c1=O)O2,0,0,0,0,-76.5,0
CN(C)c1cccc(C(=O)N/N=C2/CCSc3ccc(F)cc32)c1,-,-,-,-,0,-
COc1cc(/C=C2\SC(=S)N(CCC(=O)Nc3ccccn3)C2=O)cc(OC)c1OC,25µM,0,0,0,0,0
COCCOC(=O)C1=C(C)NC2=C(C(=O)CC(C)(C)C2)C1c1cccnc1 (stereo not drawn),0,-108%,0,0,0,0
Cc1ccc(C2C=C(c3ccccc3OC(F)F)Nc3ncnn32)cc1 (stereo not drawn),0,0,0,0,0,0
O=C1C(C=Nc2ccccc2O)=C(O)c2ccccc21,0,0,0,?,0,0
O=C(OC(c1ccccc1)c1ccccn1)c1cnc2ccccc2n1 (stereo not drawn),-,-,-,-,0,-
CCN(CC)S(=O)(=O)c1ccc(N(C)C)c(NS(=O)(=O)c2cccs2)c1,-,-,-,-,0,-
S=C(NCc1ccco1)Nc1ccc(Cl)cn1,25.1µM,0,0,0,0,0
COC(=O)c1c(NC(=O)CSc2ncnc3ccccc23)sc2c1CCCCC2,-,-,-,-,0,-
CCn1c(CSc2nc3ccccc3s2)nnc1SCC(=O)c1ccc2c(c1)OCCO2,0,-108%,0,0,0,0
Cc1ccc(S(=O)(=O)N2CCN(c3ccc([N+](=O)[O-])c4cccnc34)CC2)cc1,0,0,0,0,-31!,0
Cc1cc(C(=O)N2CCN(c3ncccn3)CC2)sc1-c1ccccc1,0,0,0,0,0,0
Cc1nn(Cc2ccccc2)c(C)c1NC(=O)CSc1nc(C2CC2)nc2c1cnn2-c1ccccc1,0,-114.0%,0,0,0,0
c1ccc(Nc2nnc(SCc3cccc4ccccc34)s2)cc1,0,-114%,0,0,0,0
Cn1cc(/C=C2\SC(=O)N(c3ccccc3)C2=O)c2ccccc21,7.9µM,0,0,?,0,0
CCc1c(C)sc(NC(=O)C2CCC2)c1C#N,-,-,-,-,0,-
CCn1c(=O)c2ccccc2n(Cc2cccc([N+](=O)[O-])c2)c1=O,0,0,0,0,-35.4,0
Cc1ccc(-c2nn(CC(O)COCc3ccccc3)c(=O)c3ccccc23)cc1 (stereo not drawn),-,-,-,-,0,-
SMILES,Vif-A3F inh,Akt phos inh,Vif-A3G inh,PINK1 modulator,LDHA inh,GRP78 ERSR act
COc1cc(CNCc2ccc(SC)cc2)cc(OC)c1,0,0,0,0,-31,0
CN(C)c1ccc(/C=C/c2cncc3ccccc23)cc1,-,-,0,0,0,0
COCCn1c(N(C)Cc2ccccc2)nc2c1c(=O)[nH]c(=O)n2C,-,-,-,-,0,-
O=[N+]([O-])c1ccc(N/N=C\c2cccn2-c2ccccc2)nc1,?,-,11.2µM,0,0,0
Cc1cc2nc3c(nc2cc1C)C1(C(=O)N(C)C)CCC3(C)C1(C)C (stereo not drawn),0,-110.3%,0,0,0,0
O=c1cc(C(F)(F)F)[nH]c2ccc(OC(F)(F)F)cc12,0,0,0,35.5µM,0,0
CSCCC(NS(=O)(=O)c1ccc(Cl)cc1)C(=O)OCc1c(Cl)cccc1Cl (stereo not drawn),0,0,0,40µM,0,0
O=C(COC(=O)c1cccs1)c1ccc(-c2ccccc2)cc1,-,-,-,-,0,-
CCCCOc1nc2ccccc2nc1NS(=O)(=O)c1ccc(F)cc1,10µM,0,0,0,0,0
Cc1cccc(C(=O)NNC(=O)c2ccc3ccccc3c2)c1,0,0,0,0,-38,0
Cc1ccc(-c2cnc(CCC(=O)Nc3ccccc3F)o2)cc1,-,-,-,-,0,-
CCC(=O)Nc1ccccc1-c1nc2ccccc2[nH]c1=O,0,0,0,0,0,0
COc1ccc(NC(=O)c2sc3nc(-c4ccc(OC)cc4)cc(C(F)(F)F)c3c2N)cc1,?,-,?,?,0,0
CN(CCCNC(=O)c1ccccn1)CC(F)(F)F,-,-,-,-,0,-
COc1cccc(-c2nc(CSCC(=O)NCc3ccccc3)c(C)o2)c1,-,-,-,-,0,-
CCN(C(=O)CN1CCN(C)CC1)c1cccc2ccccc12,0,0,0,0,-36.0,0
Cc1noc(CSc2nc(C3CC3)nc3ccccc23)n1,-,-,-,-,0,-
CSc1ccc(NC(=O)C(C)N2CCN(C)CC2)cc1 (stereo not drawn),0,0,0,0,-35,0
Cc1ccccc1S(=O)(=O)N[C@@H](C)C(=O)NCc1cscn1,-,-,-,-,0,-
O=S1(=O)CCC(NS(=O)(=O)/C=C/c2ccccc2)C1 (stereo not drawn),0,-113.7%,0,0,0,0
CCCn1c(=O)c(C(=O)N/N=C/c2ccc(F)cc2)c(O)c2ccccc21,0,0,0,0,0,0
CCCCn1nnnc1SCC(=O)NCc1ccccc1,0,-114.7%,0,0,0,0
CCOC(=O)C1CCN(C(=O)c2oc3ccc(S(=O)(=O)N4CC(C)CC(C)C4)cc3c2C)CC1 (stereo not drawn),0,-82%,0,0,0,0
CCCn1c2c(c(=N)c3c1CCC3)CCC2,0,0,0,0,0,0
COC(=O)c1[nH]c2c(c1C(=O)OC)CCc1ccccc1-2,8.9µM,0,0,0,0,0
N=c1c2c(n(Cc3ccc(Br)cc3)c3c1CCC3)CCCC2,0,0,0,35µM,0,0
Cc1nn(C)c(C)c1NC(=O)CSc1nc(Cc2ccccc2)nc2c1cnn2-c1ccccc1,0,0,0,0,0,0
O=S(=O)(c1ccc(NC(=S)NC23CC4CC(CC(C4)C2)C3)cc1)N1CCCCC1,0,0,0,17.8µM,0,0
